Drawing on PubChem BioAssay (NCI), this text covers growth for seven compounds.

Among the test systems are NCI-H23 lung; NCI-H226 lung; NCI-H322M lung; HOP-62 NSCLC; NCI-H460 lung; HOP-92 NSCLC; NCI-H522 lung; A549/ATCC NSCLC; 786-0 renal; COLO 205 colon; DU-145 prostate; K-562 leukemia; MALME-3M melanoma; MDA-MB-231 breast; RXF 393 renal; SF-268 CNS; SF-295 CNS; SF-539 CNS; UACC-257 melanoma; M14 melanoma.
Experiment in all cases: NCI-60 one-dose screen, 48 h (100 = growth as untreated, 0 = no growth, -100 = all killed)
What all share (conditions): 10 µM unless noted

SMILES strings stand for the structures. The panel holds about 83,000 compounds, 20% with a hit somewhere; the sample as a whole holds those more often.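 Testing used 96-well plates and a 48-hour single-concentration exposure. Example: -40 means 40% of the starting cells died.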 A number with no mark means an inactive call. Activity calls are given as the source filed them. Rule for the calls: active = growth percent below 10; inactive = the rest.

Turning to `COc1ccc(C2=NN(C(=O)c3cc(OC)c(OC)c(OC)c3)C(c3ccc(N(C)C)cc3)C2)cc1` (stereo not given), the growth with NCI-H23 lung was 26.4%; in the assay on NCI-H226 lung, 20.6%; in the assay with NCI-H322M lung, 48.3%; with HOP-62 NSCLC, 54.5%; with NCI-H460 lung, 3.74% (active); in the assay on HOP-92 NSCLC, 21.6%. Moreover, the growth was -32.4% (active) in the assay with NCI-H522 lung; 30% in the assay with A549/ATCC NSCLC; 13.6% in the assay with 786-0 renal; 5.9% (active) with COLO 205 colon; 10.7% in the assay with DU-145 prostate; 44.2% with K-562 leukemia. Also, the growth in the assay with MALME-3M melanoma was 84%; in the assay on MDA-MB-231 breast it was 9.57% (active); in the assay with RXF 393 renal, -18.5% (active); with SF-268 CNS, 46.6%; in the assay with SF-295 CNS, 1.04% (active); in the assay with SF-539 CNS, -37% (active). Besides, the growth in the assay on UACC-257 melanoma is 62.6%; in the assay on M14 melanoma, 2.04% (active).
As to `CCn1cc(C2=C(c3cn(C)c4ncccc34)C(=O)NC2=O)c2cccnc21`, the growth was 66.3% with NCI-H23 lung; 57.5% with NCI-H226 lung; 79.6% with NCI-H322M lung; 73.1% in the assay with HOP-62 NSCLC; 44.5% with NCI-H460 lung; 81.4% in the assay with HOP-92 NSCLC. Moreover, the growth in the assay on NCI-H522 lung is 83.9%; in the assay with A549/ATCC NSCLC, 65%; with 786-0 renal, 50.5%; in the assay on COLO 205 colon it was 49%; in the assay on DU-145 prostate it was 80.1%; in the assay on K-562 leukemia it was 100%. The growth was 73.8% with MALME-3M melanoma; 61.2% in the assay on MDA-MB-231 breast; 76.9% in the assay on RXF 393 renal; 75.6% in the assay with SF-268 CNS; 61.4% in the assay with SF-295 CNS; 72% in the assay on SF-539 CNS. Also, the growth with UACC-257 melanoma is 102%; in the assay on M14 melanoma it was 81.8%.
Take `NC(=O)OCCn1cc(-c2nc(-c3c[nH]c4ncccc34)cs2)c2ccccc21`: the growth is 63.3% with NCI-H23 lung; 53% in the assay on NCI-H226 lung; 65.9% in the assay with NCI-H322M lung; 39.2% in the assay with HOP-62 NSCLC; 17.8% in the assay with NCI-H460 lung; 49.1% in the assay with HOP-92 NSCLC. For the same compound, the growth was 5.49% (active) in the assay on NCI-H522 lung; 36.9% in the assay with A549/ATCC NSCLC; 42.9% with 786-0 renal; 4.32% (active) in the assay on COLO 205 colon; 64.9% with DU-145 prostate; 11.8% with K-562 leukemia. Also, the growth in the assay on MALME-3M melanoma is 62.4%; in the assay with MDA-MB-231 breast, 49.7%; in the assay with RXF 393 renal, 46.3%; in the assay on SF-268 CNS it was 50%; in the assay with SF-295 CNS it was 25.5%; in the assay on SF-539 CNS, 33.8%. Also, the growth was 60.5% in the assay with UACC-257 melanoma and 11.8% in the assay with M14 melanoma.
On to `CC(C(=O)O)n1c(O)c(C=Nc2cccnc2)sc1=S` (stereo not given), for which the growth in the assay on NCI-H23 lung is 99.1%; in the assay with NCI-H226 lung it was 85.3%; in the assay on NCI-H322M lung, 93.1%; in the assay on HOP-62 NSCLC it was 89.5%; in the assay on NCI-H460 lung it was 100%; in the assay on HOP-92 NSCLC it was 86%. The growth in the assay on NCI-H522 lung was 89.2%; in the assay with A549/ATCC NSCLC it was 92.4%; in the assay with 786-0 renal, 95.5%; with COLO 205 colon, 107%; with DU-145 prostate it was 97%; in the assay on K-562 leukemia, 89%. Besides, the growth in the assay with MALME-3M melanoma is 98.8%; in the assay with MDA-MB-231 breast, 86.3%; in the assay on RXF 393 renal it was 88.7%; in the assay on SF-268 CNS, 87.7%; with SF-295 CNS, 101%; in the assay with SF-539 CNS it was 98.1%. Besides, the growth in the assay on UACC-257 melanoma was 103%; in the assay with M14 melanoma, 95.3%.
Turning to `CCN1C(=O)N(CC)C2C1NN=c1s/c(=C\c3ccccc3Br)c(=O)n12` (stereo not given), the growth was 27.1% in the assay on NCI-H23 lung; 56.7% with NCI-H226 lung; 37.5% in the assay with NCI-H322M lung; 40% in the assay with HOP-62 NSCLC; 3.66% (active) in the assay on NCI-H460 lung; 19.5% in the assay with HOP-92 NSCLC. Further, the growth in the assay with NCI-H522 lung is 0.628% (active); with A549/ATCC NSCLC, 12.3%; in the assay on 786-0 renal, 17.4%; in the assay with COLO 205 colon it was 3.13% (active); with DU-145 prostate, 10.5%; in the assay on K-562 leukemia, 13.1%. In addition, the growth is 42% in the assay on MALME-3M melanoma; 13.9% with MDA-MB-231 breast; 50.7% in the assay with RXF 393 renal; 43.9% in the assay with SF-268 CNS; 9.97% (active) with SF-295 CNS; -16% (active) in the assay with SF-539 CNS. Besides, the growth is 56% in the assay with UACC-257 melanoma and 8.22% (active) in the assay with M14 melanoma.
On to `COc1ccc2nc3cc(Cl)ccc3c(NCCN)c2c1`, for which the growth in the assay on NCI-H23 lung is -33.6% (active); with NCI-H226 lung, 31.8%; with NCI-H322M lung it was -46% (active); in the assay on HOP-62 NSCLC, -85.8% (active); in the assay with NCI-H460 lung, -71.4% (active); with HOP-92 NSCLC, 70.7%. The growth with NCI-H522 lung was -56.6% (active); with A549/ATCC NSCLC, -84.5% (active); with 786-0 renal, -88.9% (active); with COLO 205 colon, -83.2% (active); with DU-145 prostate, -94.1% (active); in the assay on K-562 leukemia, -64.6% (active). Further, the growth in the assay with MALME-3M melanoma was -71% (active); in the assay on MDA-MB-231 breast it was -71.6% (active); with RXF 393 renal, -85.9% (active); in the assay with SF-268 CNS, -53.7% (active); in the assay on SF-295 CNS it was -92.3% (active); in the assay on SF-539 CNS, -72% (active). Besides, the growth in the assay with UACC-257 melanoma is 101%; in the assay with M14 melanoma, -74.7% (active).
Regarding `COc1ccc(/C=C/C(=O)c2ccc(Nc3nc(Nc4ccc(F)cc4)nc(Nc4ccc(Cl)cc4)n3)cc2)cc1`, the growth in the assay with NCI-H23 lung was 93.3%; with NCI-H226 lung, 122%; in the assay on NCI-H322M lung it was 152%; in the assay with HOP-62 NSCLC, 112%; in the assay with NCI-H460 lung, 94.2%; with HOP-92 NSCLC, 44.7%. Further, the growth in the assay on NCI-H522 lung was 61.9%; in the assay with A549/ATCC NSCLC, 90.5%; in the assay on 786-0 renal, 92.6%; in the assay with COLO 205 colon it was 96%; with DU-145 prostate, 104%; with K-562 leukemia, 85.4%. For the same compound, the growth in the assay on MALME-3M melanoma was 164%; in the assay on MDA-MB-231 breast, 95.3%; with RXF 393 renal, 1.27% (active); in the assay on SF-268 CNS it was 100%; with SF-295 CNS, 81.8%; in the assay with SF-539 CNS, 109%. Also, the figures for the growth in the assay with UACC-257 melanoma and in the assay on M14 melanoma were 107% and 95.2%, respectively.
